# In all, about 38,000 compounds went through this assay and about 1,200 (3.2%) showed an effect of 50% or more. The median lay at about -58%. The list comes from a sample in which strong results are over-represented; it also holds similar structures and randomly drawn compounds.
# Test system: Plasmodium falciparum
# Assay: Calibr Malaria Delayed Death Assay SOP
# Assay type: functional, organism-based
# Set-up: scale not given: in the data most compounds retested in dose-response had high values
# Details: concentration 4.99e-06 (unit not given; other assays of the set use mol/L)
row,SMILES,Percent Effect [%]
1,O=C(O)C(F)(F)F.O=C(O)C(F)(F)F.c1cnc(NC[C@H]2OC[C@@H]3CCN(Cc4ccsc4)C[C@@H]32)nc1,-30.65
2,O=C(C(CNCc1ccco1)c1ccccc1)N1CCOCC1 (stereo not given),-74.95
3,Cn1c(=O)oc2cc(S(=O)(=O)N3CCC(c4ccccc4)C3)c(Cl)cc21 (stereo not given),-8.531
4,Cn1cc(CNC(=O)C2CCCN(Cc3cccc(F)c3)C2)cn1 (stereo not given),-63.48
5,I.c1cc2c(cc1C1(CNC3=NCCN3)CCCC1)OCCO2,80.88
6,O=C(C[S+]([O-])Cc1cccc(Cl)c1)NC1CCCC1 (stereo not given),-107.7
7,O=C(C(CNCc1cccs1)c1ccccc1)N1CCOCC1 (stereo not given),4.238
8,O=C(NCCN1CCC(c2cccs2)CC1)c1ccc(F)cc1Cl,-24.2
9,COc1cc(F)ccc1-c1cc(N)ccn1,50.95
10,CCN(CC)S(=O)(=O)NC1CCN(c2ccc(OC)cc2)CC1,-62
11,CS(=O)(=O)NC1CCCN(Cc2ccc(OCc3ccccn3)cc2)C1 (stereo not given),-34.46
12,CS(=O)(=O)NCc1nnc2n1CCN(Cc1cccnc1)C2,-124.8
13,Cc1nc(N(C)C)nc(-c2cccc(-c3ccn(CCCF)n3)c2)c1C,-133.9
14,COCCNC(=O)Cn1c(-c2ccc(Cl)cc2)nc(C)c(CCO)c1=O,-30.51
15,CCC(=O)NCC(=O)NC(Cc1ccccc1)c1sccc1C (stereo not given),84.56
16,C[C@@H]1CN(C(=O)C2CCS(=O)(=O)CC2)C[C@@]1(O)C1CC1,-43.61
17,CCOC(=O)NC1CCCN(Cc2ccc(-n3cncn3)c(C)c2)C1 (stereo not given),-7.286
18,COc1ccccc1OCCC(=O)NC1CCc2nc(C)cn2C1 (stereo not given),-82.15
19,O=C(CC1CCCC1)NCCNCc1cccc2c1OCCO2,71.86
20,Cc1cc(C)c2cc(CNCc3ccc(C)o3)c3nn(C)c(=O)n3c2c1,62.16
21,O=C(O)C(F)(F)F.O=C(c1ccccn1)N1CCC2(CC1)COC(COCC1CCCC1)C2 (stereo not given),-17.9
22,Cc1nccn1CC1CCCN(C(=O)Cc2ccsc2)C1 (stereo not given),-60.26

row,SMILES,Percent Effect [%]
1,O=C(c1csnn1)N1CCCC(n2cncn2)C1 (stereo not given),-97.91
2,COc1coc(C(=O)Nc2nc(-c3ccccn3)cs2)cc1=O,19.28
3,Cc1cc(C(=O)N2CCn3cc(CN4CCCCC4)nc3C2)no1,-18.56
4,Cc1n[nH]c2ncc(CNC3CCN(Cc4ccccn4)CC3)cc12.Cl,-31.75
5,COCc1nc(N2CC[C@H](N(C)C)C2)c2cnn(C)c2n1,-79.09
6,CC[C@H]1CN2CC[C@H]1C[C@@H]2CNCc1ccc(OC(F)(F)F)cc1,85.66
7,COCCN(c1cc(C)nc2nc(C(F)(F)F)nn12)C1CCCC1,-69.88
8,CN(Cc1ccccc1)c1ncccc1CNC(=O)c1ccnn1C,-17.51
9,O=S(=O)(NC1=NCN(CCc2cccs2)CN1)c1ccc(Br)cc1,-31.17
10,CC(=O)Nc1nc(C2CCN(C(=O)c3cncs3)CC2)cs1,38.41
11,CC(C)CNC(=O)c1cccc(Oc2ccc3nncn3n2)c1,-53.64
12,Cc1c[nH]c(CN2CCOC(c3ccc(Cl)c(Cl)c3)C2)c(C)c1=O (stereo not given),-31.43
13,Cc1nc2cc(NCc3cnn(C)c3)ccc2n1C,-142.2
14,COCC1CC2(CCN(CC3CC3)CC2)CN1Cc1ccccn1.O=C(O)C(F)(F)F.O=C(O)C(F)(F)F (stereo not given),39.61
15,Cn1cccc1C(=O)NCc1cn2c(n1)CN(CC1CCOCC1)CC2.O=C(O)C(F)(F)F,-71.57
16,COc1cccc([C@@H]2CCN(Cc3[nH]nc(C)c3Cl)C[C@H]2O)c1,-13.94
17,Cc1c(CNC2CCN(c3ccccc3OC(F)F)C2)cnn1C (stereo not given),69.48
18,Cn1cnc(C(=O)N2CC3(CCN(S(=O)(=O)c4ccccc4)C3)C2)c1,9.335
19,Cc1nc(C)n(CC2CCCN2CCCc2nc3ccccc3o2)n1 (stereo not given),-41.56
20,Cc1cc(C(F)(F)F)nc(CCNC(C)Cn2nc(C)cc2C)n1 (stereo not given),25.86
21,Cc1nc(C2CCNCC2)cc(N(C)CCc2cn[nH]c2)n1,-114.3
22,O=C(C1CCC1)N1CCC(C(=O)N2CCC(c3ccc(F)cc3)C2)CC1 (stereo not given),-81.93

row,SMILES,Percent Effect [%]
1,CCC(=O)N1CCC2(CCN(Cc3cccc(F)c3)CC2)CC1.O=C(O)C(F)(F)F,-165.1
2,CN(Cc1ccncn1)C(=O)C1(Oc2ccc(Cl)cc2)CCNCC1,-76.49
3,Cc1cc(C(=O)N2CCCC(c3cc(C(F)(F)F)[nH]n3)C2)[nH]n1 (stereo not given),-117
4,CCc1c(C)sc2nc3n(CCN(C)C)nc(SC)n3c(=O)c12,13.06
5,Cn1cc(C2CCCN2CCc2nc3ccccc3c(=O)[nH]2)cn1 (stereo not given),-41.09
6,COc1ccccc1C1(CNc2cn[nH]c(=O)c2Cl)CCOCC1,-35.38
7,CNS(=O)(=O)c1cccc(C(C)NCc2ccc(C)o2)c1 (stereo not given),21.13
8,CNS(=O)(=O)c1cccc(C(C)NCc2cccc(O)c2)c1 (stereo not given),1.026
9,C[C@@H]1CN(C2CCN(Cc3nn(C)c4cccc(Cl)c34)CC2)C[C@H](C)O1,-11.21
10,Cc1cccc(CN2CCOCC3(CCN(C4CCOCC4)C3)C2)c1.O=C(O)C(F)(F)F.O=C(O)C(F)(F)F (stereo not given),78
11,C[C@]1(O)CN(Cc2ncccc2F)CC[C@@H]1Oc1cccc(F)c1,-43.28
12,COCCN(C(=O)c1c[nH]c2ncccc12)C1CCCC1,-27.67
13,Cc1cc(C)n(C2CN(CC(=O)N(C)Cc3ccsc3)C2)n1,24.51
14,O=C(O)C(F)(F)F.O=C(O)C(F)(F)F.O=C(O)C(F)(F)F.c1cnc(N2CCC3(CCN(Cc4cccnc4)CC3)CC2)nc1,-79.89
15,[O-][S+](CCN1CCc2[nH]nc(C(F)(F)F)c2C1)c1ccccc1 (stereo not given),-19.45
16,Cn1cc(CN2C[C@H]3CCC[C@@]3(COc3ccccn3)C2)cn1.O=C(O)C(F)(F)F.O=C(O)C(F)(F)F,64.46
17,c1ccc(CCN2CCN(c3ccc4nncn4n3)CC2)nc1,-102.7
18,CC(=O)N(Cc1noc(C2CC2)n1)C1CCN(Cc2cc(C)on2)C1 (stereo not given),-9.487
19,Cc1ccc(-c2ccc(C3CNCCO3)nc2)cc1.Cl (stereo not given),82.68
20,O=S(=O)(CCN1CCCC1Cn1cccn1)c1ccccc1 (stereo not given),-24.99
21,COCCN(Cc1cc(O)nc2ccccc12)C(=O)NC(C)C,-37.53
22,Cc1ncsc1C(=O)NCCNc1ncccn1,-77.02

row,SMILES,Percent Effect [%]
1,CCOc1ccc(Br)cc1-c1cc(N)[nH]n1.Cl,-27.86
2,Cc1n[nH]cc1CNC1(Cc2ccc(Br)cc2)CCCCC1,36.65
3,CC(C)N(CC(N)=O)C(=O)c1cnc(-c2ccc3c(c2)OCO3)s1,-184.6
4,CCOC[C@@H]1CC[C@H]2[C@H](CCN2C(=O)c2ccncc2F)O1,-16.41
5,CN(Cc1ccco1)[C@@H]1CN(Cc2ccncc2)C[C@@H]2CCCO[C@@H]21.O=C(O)C(F)(F)F.O=C(O)C(F)(F)F.O=C(O)C(F)(F)F,7.341
6,COc1ccc(CNc2nc(C3CC3)nc3c(C)nn(C)c23)cc1,25.99
7,CCOCCNCC1CCN(CCO)CC1,-86.72
8,O=C(C1CC1)N1CCCN(c2ncnc3c2CCNCC3)CC1,-49.17
9,N#Cc1nc(COc2ccc3c(c2)OCO3)oc1NC1CC1,-68.74
10,COc1cc(C(=O)NCCCO)cc2occc12,-87.71
11,CN(Cc1ccccn1)C1CCC[C@@H]2CN(CC3CC3)C[C@H]12.O=C(O)C(F)(F)F.O=C(O)C(F)(F)F (stereo not given in full),68.03
12,CCc1ncc(C(=O)N(C)CCc2nc3cc(OC)ccc3[nH]2)cn1,-128
13,Cc1nc(C)c(C(=O)N2CCN(CCOc3ccccc3C)CC2)o1,-41.56
14,Cc1nc2c(c(NC3CCN(Cc4ccccc4)CC3)n1)CCNCC2,78.1
15,CC(CO)(NC(=O)NCCc1ccc(Br)s1)C1CC1 (stereo not given),-76.18
16,CC(NS(C)(=O)=O)c1nc(-c2ccc(Br)cc2)no1 (stereo not given),-124.5
17,Clc1cc(NCc2ccncc2)nc2[nH]ccc12,63.3
18,CCc1cc(N2CCC(Nc3ccc(Cl)cn3)CC2)ncn1,-58.54
19,CCCS(=O)(=O)N1C[C@H]2C[C@H](C(=O)Nc3cccnc3)[C@@H](C1)O2,-54.27
20,CC(NCc1ccc(OCC(N)=O)cc1)c1ccc2c(c1)CCCC2 (stereo not given),72.97
21,Cc1ccc(S(=O)(=O)NCC2CNCCOC2)cc1Cl (stereo not given),47.92
22,Cc1ncoc1C(=O)N1CCOC(CC2CCCCC2)C1 (stereo not given),-117.2

row,SMILES,Percent Effect [%]
1,CCn1c(CN(C)Cc2cnc(C)s2)nc2cc(F)ccc21,-16.92
2,CC(C)c1ncc2c(n1)CN(CCCc1nc3ccccc3o1)CC2,69.07
3,Cn1cc(-c2nc(CN3CCc4c(ncn4C4CC4)C3)cs2)cn1,-33.38
4,CCOc1cccc(CNC(=O)c2cnn(CC)c2C(F)(F)F)c1,-100.3
5,O=C(CN1CCCS1(=O)=O)Nc1ccc(OC2CCCC2)cc1,-131
6,CC(C)c1nn(C)c(N(C)C)c1CNCc1cccc2c1OCO2,16.39
7,O=C(NC1CCN(c2ccccc2OC(F)F)C1)c1cccnc1 (stereo not given),-43.56
8,Cc1nc[nH]c1-c1nccn1CCN1CCCC1=O,-100.3
9,O=C(c1occc1CN1C(=O)Cc2ccccc21)N1CC(O)C1,-91.69
10,Cc1cnc(C(=O)N2CCOCC2C)cn1 (stereo not given),-104.7
11,CN1CCN(CC(NCc2ccc(F)cc2)c2ccccc2)CC1 (stereo not given),-91.46
12,O=C(O)C(F)(F)F.O=C(O)C(F)(F)F.O=C(O)C(F)(F)F.c1cnn(C[C@@H]2C[C@@H]3CN(CC4CC4)CC[C@@H]3N2c2nccs2)c1,89.5
13,COc1ccc(NC(=O)c2ccc(-n3ncc(C#N)c3N)cc2)cn1,80.07
14,Cc1nc(NCC23CCCN2CCC3)cc(C2CCCNC2)n1 (stereo not given),-55.92
15,Cn1cc(CNCCc2cccnc2)c(-c2cccnc2)n1,-43.46
16,Cc1cc(CN2CCN(C(=O)C(C(C)C)n3cncn3)CC2)on1 (stereo not given),-30.78
17,CC(c1nc(C(C)(C)C)no1)S(=O)(=O)CC(=O)N(C)C (stereo not given),-171.7
18,CS(=O)(=O)NC[C@H]1Cn2c(-c3ccccc3)cnc2CO1,-22.21
19,COc1cccc(N2CCN(Cc3ccc4ccn(C)c4c3)CC2=O)c1,-24.12
20,O=C(c1cscn1)N1CCc2ncc(CN3CCOCC3)n2CC1,-41.39
21,O=C(c1cn[nH]c1)N1CCC2(CCCN(Cc3ccc(F)c(F)c3)C2)C1 (stereo not given),-30.22
22,Cc1cccc(CN2C[C@@H]3CCCO[C@@H]3[C@H](Nc3ccccn3)C2)n1,55.52
